21 compounds from PubChem BioAssay (NCATS) can be followed below.

Results filed as inconclusive are left out. Entries that show only a call come without a potency. The source made the active and inactive calls. Calls follow the shape of the dose curve; as a rule, active = well fitted inhibition curve with a large enough effect; inconclusive = small, poorly fitted or top-dose-only effect; inactive = flat fitted curve, though single readings scatter.
Potency is read from the fitted curve at half-maximal effect.

Chain of Ubiquitin carboxyl-terminal hydrolase 1 (Homo sapiens) (O94782 whole entry, looked up): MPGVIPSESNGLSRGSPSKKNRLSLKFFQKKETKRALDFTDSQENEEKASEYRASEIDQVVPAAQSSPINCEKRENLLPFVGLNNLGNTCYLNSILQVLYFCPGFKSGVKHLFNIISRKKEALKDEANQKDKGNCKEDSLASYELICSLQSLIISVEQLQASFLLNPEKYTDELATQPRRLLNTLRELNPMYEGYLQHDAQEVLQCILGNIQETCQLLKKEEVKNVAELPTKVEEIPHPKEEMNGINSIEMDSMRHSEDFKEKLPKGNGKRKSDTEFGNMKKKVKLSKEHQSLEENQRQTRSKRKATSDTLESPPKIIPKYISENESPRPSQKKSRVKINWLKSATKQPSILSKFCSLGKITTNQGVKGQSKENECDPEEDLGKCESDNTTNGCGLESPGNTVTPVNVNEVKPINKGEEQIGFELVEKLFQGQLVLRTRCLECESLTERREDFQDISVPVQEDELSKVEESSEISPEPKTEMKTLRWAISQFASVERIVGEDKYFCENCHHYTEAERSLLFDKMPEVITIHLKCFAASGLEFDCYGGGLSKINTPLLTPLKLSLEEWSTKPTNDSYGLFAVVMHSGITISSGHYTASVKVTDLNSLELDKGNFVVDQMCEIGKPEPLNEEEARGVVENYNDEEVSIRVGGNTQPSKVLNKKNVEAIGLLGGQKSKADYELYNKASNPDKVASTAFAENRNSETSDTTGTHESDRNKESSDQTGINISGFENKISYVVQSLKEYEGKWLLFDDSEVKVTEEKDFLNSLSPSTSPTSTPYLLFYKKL

The experiment has as its target Ubiquitin carboxyl-terminal hydrolase 1 (Homo sapiens) (UniProt O94782). In words: Inhibitors of USP1/UAF1: Pilot qHTS (AID 504865). Also: nearly all actives have a fitted effect of over 35% in size. To be noted: purified USP1/UAF1, Ub-rhodamine cleavage fluorescence; series mostly up to 114 µM. An outline of the steps:
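1nM USP1/UAF1 + cpd, 15 min RT; start w/ Ub-Rho 150nM final; kinetic FL 480/540 nm, 6 reads q60 s. Buffer 50mM HEPES pH 7.8, 0.5mM EDTA, 1mM TCEP, 0.01% Tween-20, 0.1 mg/ml BSA.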
For orientation: qHTS replaces the single test concentration by a dilution series.
For `CCOc1ccc(NC(=O)CC(C)O)cc1` (stereo unspecified), the Potency result was “inactive”.
As to `O=C1[C@H]2CCCC[C@H]2C(=O)N1CCCCN1CCN(c2nsc3ccccc23)CC1`, the Potency result is “inactive”.
`COc1ccc(/C=C/C(=O)c2ccc(OC)cc2OC)cc1`: the Potency entry was “inactive”.
Regarding `Oc1ccc(Cl)c2cccnc12`, the Potency entry was “inactive”.
With `CCCCCCCCCCCCCCCC[N+](C)(C)CC`, the Potency was 17.8 µM (active).
As for `CC(=O)Oc1ccc(C(c2ccc(OC(C)=O)cc2)c2ccccn2)cc1`, the Potency result was “inactive”.
The entry for `c1ccc(OCc2ccc(CCCN3CCOCC3)cc2)cc1` is “inactive”.
Take `CC(=O)Nc1c(I)cc(I)c(C(=O)O)c1I`: the Potency entry is “inactive”.
`CCCCC1=NC2(CCCC2)C(=O)N1Cc1ccc(-c2ccccc2-c2nn[nH]n2)cc1`: the Potency result is “inactive”.
The entry for `O=C1c2ccccc2C(=O)C1c1ccccc1` is “inactive”; for `CCOC(=O)c1cccc(N)c1` it is “inactive”; for `C[C@H]1[C@H](NC(=O)/C(=N/OC(C)(C)C(=O)O)c2csc(N)n2)C(=O)N1S(=O)(=O)O` (stereo in doubt) it is “inactive”.
For `NC(CS)C(=O)O` (stereo unspecified), the Potency result is “inactive”.
As for `O=C1OCCN1/N=C/c1ccc([N+](=O)[O-])o1`, the Potency entry was “inactive”.
On to `CCN(CC)CCOC(=O)C(c1ccccc1)C1CCCCC1` (stereo unspecified), for which the Potency result is “inactive”.
Consider `COc1cccc(CCc2ccccc2OCC(CN(C)C)OC(=O)CCC(=O)O)c1` (stereo unspecified), for which the Potency entry was “inactive”.
For the compound `CC(C)COC(=O)c1ccc(N)cc1`, the Potency entry was “inactive”.
As for `NC(=O)C(=O)N/N=C/c1ccc([N+](=O)[O-])o1`, the Potency entry was “inactive”.
In the case of `CCC(C(=O)OCCN(CC)CC)c1ccccc1` (stereo unspecified), the Potency entry is “inactive”.
To `CCN(CC)C(=O)/C(C#N)=C/c1cc(O)c(O)c([N+](=O)[O-])c1` belongs “inactive”.
The entry for `Cc1cccn2c(=O)c(-c3nnn[nH]3)cnc12` is “inactive”.
